Most compounds without a hit are left out; they make up all but 1.6% or so of the library.
V-ATPase pHluor: yeast V-ATPase proton transport regulation by pHLuorin; AID 504577; response, % at 10 µM; 350,000 tested, 0.37% active; S. cerevisiae, pHLuorin cytosolic pH fluorescence; in the data active means response mostly above about 7.3%, no sharp cut-off; inactive means mostly below about 5.4%; further: actives read high
NPR2 activator: GC-B (human) receptor activation; AID 1920062; P20594; 370,000 tested, 0.11% active; HEK293-GC-B cells, CNP EC30, cGMP TR-FRET; 0% at EC30 CNP, 100% saturating CNP; activation, % at 10 µM;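 active means activation at 10 µM reaching about 35% in either raw or pattern-adjusted values, limit read from the data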
NR1D1 modulator: modulates human Rev-erb alpha binding to DNA. P20393. Rev-erbα–FITC-DNA binding, fluorescence polarization, 90 min. activity, % at 10 µM. 370,000 tested, 0.79% active. AID 1259318;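 active means activity above about 14%, limit read from the data; passing the limit was not always enough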;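 further: 0% = DMSO wells with 35 nM protein and 100% = DMSO wells with 750 nM protein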
PG9 binder: small molecules binding HIV-1 gp120 antibody PG9; AID 624416; inhibition, % at 6.7 µM; 360,000 tested, 0.43% active; TR-FRET gp120-PG9 antibody binding; in the data active means inhibition above about 8.5%
GC-A act: GC-A (human) enzyme activation | 370,000 tested, 0.14% active | HEK293 GC-A cells, cGMP TR-FRET, EC30 ANP; 0% at EC30 ANP, 100% saturating ANP | P16066 | activation, % at 10 µM; in the data active means activation above about 40%
Target sequence (P16066 whole entry, looked up): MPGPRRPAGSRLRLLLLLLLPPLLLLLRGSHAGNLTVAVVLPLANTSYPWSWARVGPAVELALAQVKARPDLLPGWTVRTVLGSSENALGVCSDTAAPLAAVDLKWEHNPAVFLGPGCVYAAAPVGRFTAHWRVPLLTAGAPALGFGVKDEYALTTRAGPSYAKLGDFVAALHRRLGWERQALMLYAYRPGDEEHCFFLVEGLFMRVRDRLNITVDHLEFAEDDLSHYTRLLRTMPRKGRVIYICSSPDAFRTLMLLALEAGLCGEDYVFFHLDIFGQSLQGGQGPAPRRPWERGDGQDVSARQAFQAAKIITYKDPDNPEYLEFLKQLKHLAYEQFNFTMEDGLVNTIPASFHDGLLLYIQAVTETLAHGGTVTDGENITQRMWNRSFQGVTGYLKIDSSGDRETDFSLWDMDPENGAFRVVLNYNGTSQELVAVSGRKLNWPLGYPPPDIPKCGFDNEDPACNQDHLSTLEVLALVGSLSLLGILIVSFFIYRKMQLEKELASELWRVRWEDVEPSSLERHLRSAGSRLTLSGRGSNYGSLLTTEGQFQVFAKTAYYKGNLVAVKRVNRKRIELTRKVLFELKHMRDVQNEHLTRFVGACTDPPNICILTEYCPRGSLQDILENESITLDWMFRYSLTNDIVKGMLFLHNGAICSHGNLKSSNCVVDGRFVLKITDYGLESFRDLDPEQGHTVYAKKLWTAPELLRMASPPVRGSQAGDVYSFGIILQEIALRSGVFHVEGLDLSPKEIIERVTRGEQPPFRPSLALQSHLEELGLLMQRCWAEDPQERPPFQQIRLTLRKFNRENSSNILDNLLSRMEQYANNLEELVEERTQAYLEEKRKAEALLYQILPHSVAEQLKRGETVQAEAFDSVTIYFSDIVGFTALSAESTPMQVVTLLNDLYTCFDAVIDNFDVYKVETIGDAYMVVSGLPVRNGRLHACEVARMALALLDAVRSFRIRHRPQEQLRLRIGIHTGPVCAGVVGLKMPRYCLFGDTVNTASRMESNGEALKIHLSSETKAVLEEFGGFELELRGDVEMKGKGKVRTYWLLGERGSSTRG
PG9 bind confirm: confirmation of small molecules binding HIV-1 gp120 antibody PG9; inhibition, % at 6.7 µM; TR-FRET PG9 antibody binding, biochemical; shares compounds with PG9 binder; 1,500 tested, 90% active; in the data active means inhibition above about 9%
PGV04 counter: binds control antibody PGV04 in PG9 binder counter-screen. shares compounds with PG9 binder. TR-FRET PGV04 antibody-gp120 binding, biochemical. inhibition, % at 6.7 µM. 1,500 tested, 95% active. AID 651604; in the data active means inhibition above about 9.5%
PG9 binder DR: PG9 antibody binding, dose response; shares compounds with PG9 binder; TR-FRET PG9 antibody-gp120 binding inhibition; IC50, µM; 95 tested, under 10 active; in the data active means IC50 below about 10 µM
PGV04 binding DR: counter-screen for PG9 binders: binding to control antibody PGV04. shares compounds with PG9 binder. TR-FRET binding to control antibody PGV04. IC50, µM. 95 tested, 20% active. AID 651937
PG126 binding DR: PG126 binding, dose response counter-screen; shares compounds with PG9 binder; TR-FRET binding to antibody PG126, counterscreen; IC50, µM; 95 tested, 20% active
NR1D1 mod conf: Rev-erb alpha (human) modulation, hit confirmation | Rev-erb alpha FITC-DNA binding, fluorescence polarization, 90 min | shares compounds with NR1D1 modulator | activation, % at 25 µM | 3,000 tested, 61% active;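 active means activation at or above a set limit, or at least 3 SD above the negative control mean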;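 further: 0% = 35 nM protein with DMSO and 100% = 750 nM protein high control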
RORg DNA counter: RORgamma DNA-binding activity, dose-response counter-screen; 910 tested, 8% active; shares compounds with NR1D1 modulator; IC50, µM; purified RORgamma protein-FITC-DNA binding, fluorescence polarization; AID 1259320;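 active means Compounds whose fitted half-maximal concentration for disrupting protein-DNA binding is below 10 micromolar; the record names Rev-erb in its text, so the target is in doubt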
Numbers without * were called inactive; i = inactive; x = no result shown. Unless noted, no stated cut-off is given here; in the data, active means IC50 below about 9 µM; inactive means the rest.

SMILES	V-ATPase pHluor	NPR2 activator	NR1D1 modulator	PG9 binder	GC-A act	PG9 bind confirm	PGV04 counter	NR1D1 mod conf	RORg DNA counter	others
COc1ccc(NC(=O)c2nnn(CC(=O)Nc3ccccc3OC)c2N)c(OC)c1	1	0	-9	-1	2	x	x	x	x
Cc1c(C#N)c(N)nc2c3c(sc12)NC(=O)CC3c1ccc(Cl)cc1 (stereo unspecified)	1	22	65*	18*	8	16*	33*	45*	>40
CCOc1ccc(S(=O)(=O)Nc2nc3ccccc3nc2-n2ccc(=NC(=O)c3ccccc3C)cc2)cc1	-3	3	39*	40*	0	32*	65*	59*	>40
Cc1ccc(C)c(Cn2c(=O)n(CCCC(=O)NCc3ccco3)c(=O)c3sccc32)c1	-1	-7	18*	18*	-9	21*	29*	4	x
N#Cc1c(N)nc(SCC(=O)NCc2ccc3c(c2)OCO3)c(C#N)c1-c1cccs1	1	-13	85*	50*	-1	23*	40*	54*	>40
Brc1cc(Br)c2nc3c(cc2c1)CCC3	-1	4	33*	52*	17	58*	66*	23*	x
Cc1ccc2nc(NC(=O)c3ccc4c(c3)OCO4)sc2c1	-1	1	29*	18*	5	21*	32*	12	x
Cc1ccc(-n2c(N)c(C#N)c(-c3ccccc3)c(C#N)c2=O)cc1	2	-1	22*	2	0	x	x	62*	i
CC(C)Nc1nc(-c2ccncc2)nc(-c2ccccc2)c1C#N	3	16	40*	9.1*	12	43*	61*	14	x
COc1ccc(C(=O)Nc2nnc(Cc3ccccc3)s2)c(OC)c1	0	1	71*	68*	1	39*	32*	53*	>40	PG9 binder DR=i;PGV04 binding DR=i;PG126 binding DR=i
COc1ccc(Cc2nnc(NC(=O)c3ccc(OC)c(OC)c3)s2)cc1	-2	3	3	8	-2	x	x	x	x
CCOC(=O)c1c(C)nc2sc3c(=O)[nH]cnc3c2c1-c1ccc(OC)cc1	-1	-3	-3	1	-2	x	x	x	x
CCOC(=O)N1CCC(NC(=O)c2ccc3c(c2)sc2nc(-c4ccccc4)cn23)CC1	-3	4	63*	21*	4	21*	38*	41*	x
COc1ccc2c(c1)c(=O)oc1cc(O)ccc12	3	2	1	0	4	x	x	x	x
CC1CCCN(S(=O)(=O)c2coc(C(N)=O)c2)C1 (stereo unspecified)	2	1	-5	0	2	x	x	x	x
CN[C@H]1C[C@H]2c3[nH]c4cccc(-c5cccc(F)c5)c4c3CCN2C(=O)[C@H]1[C@H](C)O	x	-8	8	x	-5	x	x	x	x
Cc1ccc(-n2c(SCC(=O)NCc3ccco3)nc3sc4c(c3c2=O)CC(C)(C)SC4)cc1	-3	-4	71*	16*	0	20*	32*	64*	5.6*
O=C(CSc1nnnn1-c1ccccc1)Nc1nsc(-c2ccc(Cl)cc2)n1	3	-1	26*	8	23	x	x	43*	x
COC(=O)[C@]1(Cc2ccccc2)N[C@H](c2ccc(-c3cccc(Cl)c3)c(OC)c2)[C@@H]2C(=O)N(C)C(=O)[C@@H]21	2	-1	25*	-4	-8	x	x	17*	x
COc1ccc(CN(C)C(=O)C2CCCN(c3nc4ccccc4o3)C2)cc1 (stereo unspecified)	x	-9	4	x	-1	x	x	x	x
CC(C)(C)c1cc(N2CCOCC2)n2ncc(-c3ccc(Cl)cc3)c2n1	-2	6	16	0	6	x	x	x	x
CCCc1nc(SCC(=O)Nc2nnc(CC)s2)c2c(C)c(C)sc2n1	-3	0	26*	12*	-3	18*	16*	15	x	PG9 binder DR=>67;PGV04 binding DR=i;PG126 binding DR=i
CCc1sc(C(=O)NCc2ccco2)cc1Br	-1	2	-1	0	0	x	x	x	x
CCOC(=O)[C@]12CCCC=C1N(CCCOC)C(=O)[C@@H]2CC(=O)NCC12CC3CC(CC(C3)C1)C2	x	6	7	x	2	x	x	x	x
CCOc1ccc(C(=O)Nc2nc(C)c(C(=O)OC)s2)cc1	2	-6	50*	12*	-4	38*	71*	81*	i
SMILES	V-ATPase pHluor	NPR2 activator	NR1D1 modulator	PG9 binder	GC-A act	PG9 bind confirm	PGV04 counter	NR1D1 mod conf	RORg DNA counter	others
N=c1c2c(-c3ccccc3)c(-c3ccccc3)n(Cc3ccccc3)c2ncn1C1CCOCC1	x	-27	4	x	-33	x	x	x	x
Cc1ccccc1CNc1ncnc2cc(Cl)ccc12	4	15	239*	90*	4	90*	96*	189*	2.1*
N#C/C(C(=O)NCc1ccco1)=C1/SC=C(c2ccccc2)N1c1ccccc1	-1	-3	38*	41*	3	42*	59*	30*	x
Cn1cc(C(=O)NC2CCCCCCC2)c(=O)c2cc(S(=O)(=O)N3CCCC3)ccc21	-2	5	2	-1	8	x	x	x	x
C=CCn1c(SCC(=O)NC(=O)NCc2ccco2)nc2sc(C)c(C)c2c1=O	-2	-13	51*	23*	-12	28*	41*	41*	x
CCCN1CCS(=O)(=O)N(Cc2cn(Cc3ccc(Cl)cc3)nn2)C(C(=O)OC)C1 (stereo unspecified)	x	3	-2	x	4	x	x	x	x
O=C(Cn1nnc2c(cnn2-c2ccccc2)c1=O)NCc1cccs1	3	0	-6	-2	1	x	x	x	x
COc1ccc(C(=O)Nc2nnc(Cc3cccs3)s2)cc1OC	1	-1	46*	33*	15	45*	75*	47*	>40
Cc1ccc(S(=O)(=O)NCCCNS(C)(=O)=O)cc1	1	4	3	0	0	x	x	x	x
C=CCn1c(SCC(=O)Nc2sccc2C#N)nc2sc(C)c(C)c2c1=O	-7	8	97*	11*	5	26*	44*	63*	>40

Screening results from PubChem.
